A selection: hits, their analogues and other compounds. The true share with any hit is near 1.8%.
PTHR1 agonist: qHTS for PTHR1 Agonists: Primary Screen. HEK293 GP2 PTHR1 cells, GloSensor cAMP luminescence, 1 h. Potency, µM (top dose mostly 115 µM), for the others: at the top dose activation, most hits filed as activators. Parathyroid hormone/parathyroid hormone-related peptide receptor (Homo sapiens), Q03431. hit rate 0.075% among 410,000; note: nearly all actives have a fitted effect of over 55% in size
Target sequence (Q03431 whole entry, looked up): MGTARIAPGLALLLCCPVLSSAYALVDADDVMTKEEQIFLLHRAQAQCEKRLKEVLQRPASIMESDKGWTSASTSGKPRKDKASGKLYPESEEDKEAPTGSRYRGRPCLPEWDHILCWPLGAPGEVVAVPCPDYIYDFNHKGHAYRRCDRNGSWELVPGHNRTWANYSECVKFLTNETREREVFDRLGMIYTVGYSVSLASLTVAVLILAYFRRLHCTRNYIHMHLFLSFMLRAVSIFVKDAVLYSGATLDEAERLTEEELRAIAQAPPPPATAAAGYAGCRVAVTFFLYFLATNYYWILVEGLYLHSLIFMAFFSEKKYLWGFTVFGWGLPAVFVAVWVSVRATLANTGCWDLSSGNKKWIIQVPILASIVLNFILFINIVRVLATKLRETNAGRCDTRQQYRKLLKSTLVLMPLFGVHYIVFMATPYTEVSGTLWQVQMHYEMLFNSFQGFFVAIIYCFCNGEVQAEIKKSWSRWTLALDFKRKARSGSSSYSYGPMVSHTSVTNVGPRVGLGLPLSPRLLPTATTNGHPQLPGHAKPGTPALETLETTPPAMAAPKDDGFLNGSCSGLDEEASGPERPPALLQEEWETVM
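HEK-293-derived GP2 cells expressing PTHR1 and a GloSensor cAMP reporter, 3,000/well, plated overnight, given luciferin plus IBMX (each 0.5 mM as added) for 1 h at 37 °C, then compound for 1 h at 37 °C. Luminescence was read after 15 min at room temperature.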
RGS4 inh: Inhibitors of Regulator of G Protein Signaling (RGS) 4: qHTS; Transcreener GDP fluorescence polarization, RGS4-accelerated GTP hydrolysis; Potency, µM (series often up to 114 µM), inactives show at the top dose activity change, negative = inhibition, hits mostly inhibitors; hit rate 0.039% among 390,000; note: % is set by controls: 0 for no effect and ±100 for the full control effect; nearly all actives have a fitted effect of over 75% in size
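MLSMR compounds (23 nl, pin-transferred) preincubated 10 min at room temperature with a 500nM (2x) first reagent, then RGS4 at 900nM (2x) plus Transcreener GDP mix added; fluorescence polarization (620/688 nm) read before and after 90 min at 30 °C.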
GCN5L2 inh: qHTS Assay for Inhibitors of GCN5L2. hit rate 0.21% among 390,000. GCN5L2 HAT assay, ThioGlo1 CoA-SH fluorescence. Potency, µM (doses to about 58.9 µM), inactives show at the top dose activity change, negative = inhibition, actives largely listed as inhibitors. Histone acetyltransferase KAT2A (Homo sapiens), Q92830. AID 504327, 2011; note: % is set by controls: 0 for no effect and ±100 for the full control effect
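Free CoA generated was detected with ThioGlo1 (50uM) fluorescence at Ex340nm/Em540nm, read immediately and after 20 min at room temperature. Enzyme, 20 nM in HEPES pH 7.5 buffer, saw compounds 15 min before adding 75uM H3(1-25) peptide and 70uM acetyl-CoA.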
GLP-1R inv ag: qHTS of GLP-1 Receptor Inverse Agonists (Inhibition Mode); HEK293 GLP-1R CRE-luciferase, luminescence, 24 h; GLP-1R form is constitutively active; Potency, µM (highest dose often 38.3 µM), without a hit: top-dose activity change, negative = inhibition, hits mostly inhibitors; hit rate 1.6% among 410,000; AID 624417, 2012; note: % is set by controls: 0 for no effect and ±100 for the full control effect; nearly all actives have a fitted effect of over 55% in size
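Using stably transfected HEK293 (constitutively active GLP-1R, cAMP-luciferase reporter), compounds were incubated 24 hr and luciferase measured by luminescence.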
GLP1R cytotox: qHTS of GLP-1 Receptor Inverse Agonists: Cytotox Screen; HEK293 cAMP-luciferase reporter cells, luminescence, 24 h; Potency, µM (doses to about 38.3 µM), inactives show at the highest dose activity change, negative = inhibition, most hits filed as inhibitors; hit rate 0.13% among 410,000; AID 624418, 2012;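 note: loss of luciferase light is scored as toxicity; % is set by controls: 0 for no effect and ±100 for the full control effect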
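MLSMR compounds, 24 hr on cells at 37 deg C/5% CO2; luminescence after luciferase reagent (12 min RT). Inhibition counted as the undesired cytotoxic outcome.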
GLP1R ag: qHTS of GLP-1 Receptor Agonists; hit rate 0.007% among 380,000; Potency, µM (highest dose often 45.6 µM), without a hit: top-dose activation, usual class: activators; HEK293 GLP-1R CRE-luciferase, luminescence, 4-6 h; cells express a hypersensitive GLP-1R form; note: % of control where 0% means no effect
Active calls of the source: *; i = inactive; u = inconclusive; x = not tested or not shown; ! = not confirmed by another sample; [ ] = another dose, or the depositor's remark. Calls come from the whole dose curve; as a rule, active = well fitted curve in the direction sought with a large enough effect; inconclusive = small, poorly fitted or top-dose-only effect, or another doubt; inactive = no such curve, though single readings can be large; an effect the other way counts as inactive or inconclusive. Potency is the fitted concentration of half-maximal effect.

SMILES | PTHR1 agonist | RGS4 inh | GCN5L2 inh | GLP-1R inv ag | GLP1R cytotox | GLP1R ag
CC(C)=C1C2CCC1C1C(=O)N(NC(=O)COc3ccc(C(C)(C)C)cc3)C(=O)C21 (stereo not given) | -3.0%[57.5 µM] | -26.7% | -7.6% | 7.08µM* | 4.7% | -4.6%
CN(C(=O)CSc1nc2ccc(NC(=O)CCc3ccccc3)cc2s1)c1ccccc1 | -20.4% | -16.2% | -13.2% | 8.91µM* | u | x
Cc1ccc(N(CCC(=O)O)S(=O)(=O)c2ccccc2)cc1 | i | 17.6% | -1.6% | 21.3% | 69.0% | 7.6%
Cc1cc2c(cc1S(=O)(=O)NCc1ccccc1)OCC(=O)N2 | -47.7% | -2.1% | 25.1µM*! | 30.1% | 2.0% | -1.7%
O=C(Cc1cccc(C(F)(F)F)c1)Nc1cccc(S(=O)(=O)N2CCCC2)c1 | -50.1% | -30.6% | u | 8.91µM* | -8.0% | -1.8%
N#CC1c2ccccc2C=CN1C(=O)N(c1ccccc1)c1ccccc1 (stereo not given) | -21.9% | u | x | u | u | -31.9%
OCCN1CCN(c2ncnc3c2c(-c2ccccc2)cn3-c2ccc(Br)cc2)CC1 | -30.4% | 14.7% | -7.0% | 10µM* | u | 14.3%
COc1ccc2[nH]cc(CCNc3cc(-c4cccc(C#N)c4)ncn3)c2c1 | x | x | -17.4% | x | x | x
CCOC(=O)c1nn(-c2ccc(F)cc2)c(-c2ccccc2)c1C(=O)c1ccccc1 | -7.9%[57.5 µM] | 11.6% | -7.7% | u | 14.0% | -29.4%
COc1cccc(-c2cc(NC=O)c3ncc(-c4ccc(OC)c(OC)c4)n3c2)c1 | i | x | x | u | -26.4% | u
C[C@@H]1CN([C@@H](C)CO)C(=O)c2ccccc2-c2ccccc2CO[C@@H]1CN(C)S(=O)(=O)c1ccc(C(F)(F)F)cc1 | -23.1% | x | x | 10µM* | -42.3% | 9.6%
CC(C)CNC(=O)c1ccccc1NC(=O)CCSc1ccccc1 | i | -22.0% | -3.2% | 7.08µM* | -8.7% | 24.6%
O=C(Nc1ccnn1C1CCN(CCCC2CCCC2)CC1)c1ccccc1Cl | -11.7% | -5.7% | -0.4% | 10µM* | -21.8% | 4.8%
CCC(/C=C1\Sc2ccc(OC)cc2N1CC)=C\c1sc2ccc(OC)cc2[n+]1CCCS(=O)(=O)[O-] | -22.5% | -55.7%[11.4 µM] | 2.5% | -29.2% | -31.3% | -6.4%
CCc1ccc(CN2CCc3nc(N4CCN(CC)CC4)ncc3C2)cc1 | -3.8% | 11.8% | 4.3% | 5.01µM* | -2.2% | x
COc1ccc2[nH]cc(CCNC(=O)Nc3ccccc3)c2c1 | 1.4% | 19.9% | 30.5% | u | -4.3% | 6.3%
CC(C)N1CCCC(C)(C(=O)Nc2cccc(Oc3ccccc3)c2)C1 (stereo not given) | -6.4% | x | x | u | 8.6% | u
CC(Oc1ccc(Br)cc1)C(=O)Nc1ccc(N2CCOCC2)cc1N1CCOCC1 (stereo not given) | -34.2% | -16.0% | -28.8% | -5.8% | -6.8% | 10.6%
CC(Oc1ccccc1)C(=O)Nc1nnc2n1CCS2 (stereo not given) | 31.6µM* | 24.8% | 0.0% | 24.2% | 3.9% | x
CCOC(=O)c1nn(-c2cccc(OC)c2)c(-c2ccccc2)c1C(=O)c1ccccc1 | i | -11.3% | -12.0% | 5.62µM* | -2.5% | 6.8%
C=C(Br)Cn1c(CCC)nc2ccccc21 | -15.8%[57.5 µM] | 0.8% | -11.9% | 3.55µM* | 5.6% | 4.6%
CCOc1ccccc1NC(=O)c1c(NCc2ccc(OC)c(OC)c2OC)sc2c1CCC(C)C2 (stereo not given) | i | -42.9% | -6.6% | u | -18.8% | x
Cc1ccc(SCC2(O)CCN(S(=O)(=O)c3ccc(Cl)cc3)CC2)cc1 | -37.4% | 15.5% | -11.1% | 0.0% | 1.7% | 4.7%
CC(C)(CN1CCNCC1)NS(=O)(=O)c1ccc(Cl)cc1 | -23.4% | 20.0% | -1.5% | 2µM* | u | 14.2%
O=C(CSc1cc(Cl)ccc1Cl)NC1CCCc2ccccc21 (stereo not given) | -8.0% | 14.7% | -5.4% | u | 15.7% | 5.7%
SMILES | PTHR1 agonist | RGS4 inh | GCN5L2 inh | GLP-1R inv ag | GLP1R cytotox | GLP1R ag
CCc1ccc2c(c1)NC(=O)C2(C)Cc1ccc(C(F)(F)F)nc1 (stereo not given) | -24.0% | x | x | 3.7% | -5.7% | 10.1%
CCOC(=O)c1ccc(NC(=S)N(CCCN2CCCCC2)Cc2ccco2)cc1 | -7.6% | -8.1% | 3.1% | 11.2µM* | u | u
CCOc1ccccc1NC(=O)NCc1ccccn1 | -56.7% | 28.7% | -0.7% | 5.7% | -1.0% | 6.7%
CC(C)NC[C@H]1CCc2cc(CO)c([N+](=O)[O-])cc2N1 | x | x | 5.2%[21.4 µM] | x | x | 4.5%[19.8 µM]
O=S(=O)(c1cccs1)N1CN(Cc2cccs2)c2nc3ccccc3nc21 | i | -13.4% | -11.5% | 10µM* | -1.9% | 5.7%
COCC(=O)N(Cc1nc2ccccc2c(=O)[nH]1)Cc1cccs1 | i | 1.1%[11.4 µM] | -11.3% | -4.4% | -13.9% | -10.5%
Cc1ccccc1Nc1nnc(-c2ccc(C)c(S(=O)(=O)N3CCCCC3)c2)c2ccccc12 | i | 8.0% | -4.3% | 3.16µM* | 0.8% | x

Screening data from PubChem BioAssay.
